According to PubChem BioAssay AID1347170 (National Center for Advancing Translational Sciences (NCATS), 2019):
Inconclusive results are not listed. Entries that show only a call come without a potency. The source made the active and inactive calls. The call rests on the fitted dose curve; in most records, active means well fitted cell-killing curve with a large enough effect; inconclusive means small, poorly fitted or top-dose-only effect, or another doubt; inactive means flat fitted curve, though single readings scatter.

Assay: Vero cells viability counterscreen for qRT-PCR qHTS assay of selected Zika virus inhibitors
Conditions: CellTiter-Glo ATP luminescence, 24 h; series mostly up to 41.8 µM
Text: Assay Submitters (PI): Avindra Nath, Ph.D., National Institute of Neurological Disorders and Stroke (NINDS), Bethesda, MD Radhakrishnan Padmanabhan, Ph.D., Georgetown University (GU), Washington D.C. Zika Virus causes congenital defects, including microcephaly and is associated with Guillain-Barre syndrome, eningoencephalitis and myelitis in infected adult. […] Using a target-based approach, we hope to establish a screening paradigm to uncover novel, cell-active NS2B-NS3 protease (Zika Virus) specific inhibitors from NCATS' collection of small molecules using qHTS. […] Four assay panel was created to identify potential Zika Virus inhibitors. Namely, (1) GU unlinked NS2B-NS3 AMC tagged protease qHTS, (2) GU unlinked NS2B-NS3 Rhodamine tagged protease qHTS, (3) NINDS linked NS2B-NS3 AMC tagged protease qHTS, (4) NINDS linked NS2B-NS3 Rhodamine tagged protease qHTS. Inhibitors of the Zika virus primary screens are confirmed using qRT-PCR secondary assays, mCherry orthogonal assay, and Vero cells viability counterscreen. Cytotoxic compounds identified in the Vero cell viability counterscreen were excluded from the list of potential Zika virus inhibitors. Early Translation Branch (ETB) National Center for Advancing Translational Sciences (NCATS), Rockville, MD National Institute of Health (NIH), Bethesda, Maryland
Vero Cell Viability Assay: Vero cell cytotoxicity was determined using a luminescent readout with CellTiter Glo reagent (Promega, Madison, WI), which is based on measuring the ATP content within cells. Briefly, 4 uL of Vero cells at 2.5 x 10^5 cells/mL in DMEM containing 4% FBS were dispensed into 1536-well solid bottom tissue treated white plate using a Multidrop Combi dispenser (Thermo Scientific). Plates were incubated at 37 degrees C, 95% humidity, and 5% CO2 overnight to allow for cell attachment. Compounds were dissolved in DMSO at different concentrations and transferred via pintool (Wako Automation), for a final concentration of 57 uM - 0.029 uM. Plates were again incubated for 24 hours, followed by a 2 uL addition of CellTiter Glo. Finally, plates were incubated for 30 minutes at 37 degrees C and 5% CO2 before being read on a ViewLux (Perkin Elmer) for luminescence.

| Compound | Potency |
| --- | --- |
| N#CC(c1ccc(Cl)cc1)c1c(Cl)cc(-n2ncc(=O)[nH]c2=O)cc1Cl (stereo not drawn) | inactive |
| O=C(Nc1ccc(Oc2ccc(Cl)cc2)c(Cl)c1)c1cc(I)cc(I)c1O | inactive |
| O=C(O)C1(Cc2cccc(Nc3nccs3)n2)CCC(Oc2cccc(Cl)c2F)CC1 (stereo not drawn) | inactive |
| Cc1ccn(-c2ccc(-c3ncco3)cc2)c(=O)c1-c1ccc2nc(N)ncc2c1 | inactive |
| O=C(c1cc(O)c(O)c([N+](=O)[O-])c1)c1ccccc1F | inactive |
| O=C(N/N=C/c1ccc(O)c(O)c1)c1cc2ccccc2cc1O | inactive |
| CC[C@H](C)[C@H]1O[C@]2(CC[C@@H]1C)C[C@@H]1C[C@@H](C/C=C(\C)[C@@H](O[C@H]3C[C@H](OC)[C@@H](O[C@H]4C[C@H](OC)[C@@H](O)[C@H](C)O4)[C@H](C)O3)[C@@H](C)/C=C/C=C3\CO[C@@H]4[C@H](O)C(C)=C[C@@H](C(=O)O1)[C@]34O)O2 | 11.2 µM (active) |
| C=C1c2cccc(O)c2C(O)=C2C(=O)[C@]3(O)C(O)=C(C(N)=O)C(=O)[C@@H](N(C)C)[C@@H]3[C@@H](O)[C@H]12 | inactive |
| COc1cc(Nc2nc3ccccc3nc2NS(=O)(=O)c2cccc(NC(=O)c3ccc(C)c(OC)c3)c2)cc(OC)c1 | inactive |
| CN(C)[C@@H]1C(=O)C(C(N)=O)=C(O)[C@@]2(O)C(=O)C3=C(O)c4c(O)ccc(Cl)c4[C@@H](O)[C@H]3C[C@@H]12 | inactive |
| Cc1cc(C)cc(C(=O)N(C)[C@H](Cc2ccc(-c3ccccc3)cc2)C(=O)N[C@@H](Cc2c[nH]c3ccccc23)C(=O)O)c1 | inactive |
| Cc1nc(C2CCCCC2)c(-c2ccc(S(N)(=O)=O)c(F)c2)o1 | inactive |
| CCOc1c2c(c(OCC)c3ccccc13)C(=O)N(c1ccc(CC(=O)NS(=O)(=O)c3ccccc3)cc1)C2 | inactive |
| O=C(O)c1ccc(S(=O)(=O)N(Cc2ccc(OC(F)(F)F)cc2)c2ncc(C(F)(F)F)cc2Cl)cc1 | inactive |
| COc1cc(C(=O)NS(=O)(=O)c2ccccc2C)ccc1Cc1cn(C)c2ccc(NC(=O)OC3CCCC3)cc12 | inactive |
| COc1cc(/C=C(\C#N)C(=O)Nc2nnc(C(F)(F)F)s2)ccc1OCc1ccc(C(F)(F)F)cc1C(F)(F)F | inactive |
| CC(=O)Nc1ccc([C@H](C)C(=O)Nc2ncc(C(C)C)s2)cc1 | 2.82 µM (active) |

| Compound | Potency |
| --- | --- |
| COc1cccc(-n2nc(C(=O)O)cc2-c2ccc(C3CCCCC3)c(Cl)c2)c1 | inactive |
| O=C(O)c1ccc(O)c2ncc(N3CCCN(CCc4cccc5ccccc45)CC3)cc12 | inactive |
| O=S(=O)(O)c1ccc2cc(N=Nc3cc(S(=O)(=O)O)c4cccnc4c3O)ccc2c1 | inactive |
| N#CC1(c2cccc(C(=O)Nc3cc(Oc4ccc5nc(NC(=O)C6CC6)sc5n4)ccc3F)c2Cl)CC1 | inactive |
| CC(Oc1ccccc1)C(=O)Nc1ccc(C(=O)OCc2cc(=O)n3nc(C4CC4)sc3n2)cc1 (stereo not drawn) | inactive |
| O=C(O)c1c(Sc2ccccc2)c2cc(Cl)ccc2n1Cc1ccc(Cl)cc1 | inactive |
| Cc1cc(C(C#N)c2ccc(Cl)cc2)c(Cl)cc1NC(=O)c1cc(I)cc(I)c1O (stereo not drawn) | 31.6 µM (active) |
| COc1cnc(-c2ccc(Cn3c(CC(C)(C)C(=O)O)c(SC(C)(C)C)c4cc(OC[C@@H]5Cc6ccccc6N5C(C)=O)ccc43)cc2)nc1 | inactive |
| COc1ccc(-c2ccccc2)cc1NS(=O)(=O)c1cc(Cl)cc(Cl)c1O | inactive |
| O=C(O)Cc1cc(I)c(Oc2ccc(O)c(I)c2)c(I)c1 | inactive |
| O=C(O)c1ccc(CCCc2ccc(OCCc3ccc(F)cc3)cc2)o1 | inactive |
| CC(C)=CCCC1(C)C=Cc2c(O)c3c(c(CC=C(C)C)c2O1)OC12C(=CCCC1C(C)(C)O[C@@]2(C/C=C(\C)C(=O)O)C(=O)O)C3=O (stereo partly drawn) | inactive |
| Cc1ccn(-c2cc(Cl)ccc2[C@@H](Oc2cc(-c3ccc(C[C@H](N)C(=O)O)cc3)nc(N)n2)C(F)(F)F)n1 | inactive |
| O=C(O)c1cccc(-c2ccc(-c3cn(C(=O)N4CCCCC4Cc4ccccc4)nn3)cc2)c1 (stereo not drawn) | inactive |
| CC1(C)CCC(CN2CCN(c3ccc(C(=O)NS(=O)(=O)c4ccc(NCC5CCOCC5)c([N+](=O)[O-])c4)c(Oc4cnc5[nH]ccc5c4)c3)CC2)=C(c2ccc(Cl)cc2)C1 | 3.16 µM (active) |
| COc1cc2c(c(O)c1OC/C=C(\C)CC/C=C(/C)CCC=C(C)C)CN(C(CCC(=O)O)C(=O)O)C2=O (stereo not drawn) | inactive |
